Source: PubChem BioAssay (National Center for Advancing Translational Sciences (NCATS))
L3MBTL1 inh – qHTS Assay for the Inhibitors of L3MBTL1 | Lethal(3)malignant brain tumor-like protein 1 (Homo sapiens), Q9Y468 | AlphaScreen L3MBTL1–H3K9me1 peptide binding | Potency, µM (highest dose often 57.1 µM), for inactives: top-dose activity, negative = inhibition, most hits filed as inhibitors | actives 0.66% (n = 230,000) | AID 485360, 2010; further: on the % scale 0 is the no-effect control and ±100 the full control effect; nearly all actives have a fitted effect of over 60% in size
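First, the protein-peptide complex forms for 30 min at room temperature (L3MBTL1 50 nM, biotinylated H3K9me1 peptide 75 nM). Next, compounds are pin-transferred and incubated 30 min. Finally, AlphaScreen beads are added and read after 30 min.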
Sfp inh – qHTS Assay for Inhibitors of Bacillus subtilis Sfp phosphopantetheinyl transferase (PPTase); Biochemical Sfp PPTase activity, qHTS; Potency, µM, for inactives: largest response in the series, negative = inhibition, actives largely listed as inhibitors; actives 3.5% (n = 310,000); AID 1490, 2009;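 further: the enzyme is Sfp with the accession as filed and its product quenches rhodamine fluorescence; 0% = enzyme reaction without inhibitor and -100% = no enzyme wells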
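Buffer: 50 mM Hepes-Na pH 7.6, 10 mM MgCl2, 0.01% Nonidet P-40, 0.01% BSA. Enzyme 15 nM, pre-exposed to compound 15 min; substrates then added and fluorescence change tracked over 30 min.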
BAZ2B inh – qHTS Assay for Inhibitors of BAZ2B. AlphaScreen BAZ2B-H3K14Ac peptide displacement. Bromodomain adjacent to zinc finger domain protein 2B (Homo sapiens), Q9UIF8. actives 4.4% (n = 360,000). Potency, µM (highest dose often 114 µM), for the others: top-dose activity change, negative = inhibition, most hits filed as inhibitors; further: on the % scale 0 is the no-effect control and ±100 the full control effect; nearly all actives have a fitted effect of over 60% in size
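BAZ2B 50 nM plus b-H3(5-23)K14Ac 50 nM, PBS pH 7.4/0.01% Tween-20, 30 min RT; compound added (max 110 uM), 30 min RT; streptavidin donor/Ni-chelate acceptor beads 10 ug/mL final, 20 min dark; AlphaScreen read.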
HP1b binding inh – HTS for Inhibitors of HP1-beta Chromodomain Interactions with Methylated Histone Tails; Chromobox protein homolog 1 (Homo sapiens), P83916; AlphaScreen HP1-beta / biotin-H3K9me3 peptide binding; Potency, µM (series often up to 114 µM), for the others: top-dose activity change, negative = inhibition, usual class: inhibitors; actives 0.56% (n = 390,000); further: nearly all actives have a fitted effect of over 70% in size
Target sequence (P83916 whole entry, looked up): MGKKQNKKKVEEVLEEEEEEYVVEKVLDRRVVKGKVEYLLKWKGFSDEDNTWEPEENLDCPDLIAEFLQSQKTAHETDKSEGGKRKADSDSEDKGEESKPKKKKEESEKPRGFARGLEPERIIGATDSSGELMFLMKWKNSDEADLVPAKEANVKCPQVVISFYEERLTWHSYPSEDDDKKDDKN
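Compound inhibition of the preformed complex between 50 nM HP1-beta and 50 nM biotinylated H3K9me3 peptide was read by AlphaScreen. Buffer was PBS pH 7.4 with 0.01% Tween-20. Incubations ran 30 min at room temperature, with 10 ug/mL donor/acceptor beads.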
JMJD2A Tudor inh – qHTS Assay for Inhibitors of JMJD2A-Tudor Domain | actives 4.4% (n = 390,000) | AID 504339, 2011 | Potency, µM (doses to about 114 µM), for the others: top-dose activity change, negative = inhibition, most hits filed as inhibitors | AlphaScreen JMJD2A-Tudor / H3K4me3 peptide binding; further: on the % scale 0 is the no-effect control and ±100 the full control effect; nearly all actives have a fitted effect of over 50% in size
G9a inh – qHTS Assay for Inhibitors of Histone Lysine Methyltransferase G9a. Histone-lysine N-methyltransferase EHMT2 (Homo sapiens), Q96KQ7. G9a H3K9 monomethylation, AlphaScreen, 2 h. Potency, µM (series often up to 102 µM), without a hit: at the top dose activity, negative = inhibition, actives largely listed as inhibitors. actives 8.8% (n = 350,000). AID 504332, 2011; further: on the % scale 0 is the no-effect control and ±100 the full control effect; nearly all actives have a fitted effect of over 75% in size
Target sequence (Q96KQ7 913-1193 limits assumed): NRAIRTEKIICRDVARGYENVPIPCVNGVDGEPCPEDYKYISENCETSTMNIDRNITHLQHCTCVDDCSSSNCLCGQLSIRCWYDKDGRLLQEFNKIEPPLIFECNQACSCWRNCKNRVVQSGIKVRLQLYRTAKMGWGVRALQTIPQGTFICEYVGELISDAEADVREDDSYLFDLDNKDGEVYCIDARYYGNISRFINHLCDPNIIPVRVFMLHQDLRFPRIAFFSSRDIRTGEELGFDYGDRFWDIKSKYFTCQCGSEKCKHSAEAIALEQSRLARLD
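Methyltransferase reactions run at room temperature for 2 h (20 nM enzyme, 500 nM biotin-H3K9 peptide, 20 uM SAM) after a 15 min compound preincubation; product detected by AlphaScreen beads and anti-H3K9me1 antibody.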
* marks the source's active call; other numbers are inactive results; ? = inconclusive; . = no result given; ! = repeats disagree; [ ] = another dose, or the depositor's remark. This is a sample that favours compounds with a hit; in the whole collection about 12% have one here. The call rests on the fitted dose curve; in most records, active means well fitted curve in the direction sought with a large enough effect; inconclusive means small, poorly fitted or top-dose-only effect, or another doubt; inactive means no such curve, though single readings can be large; an effect the other way counts as inactive or inconclusive. Potency means the concentration at half of the fitted maximal effect.

SMILES	L3MBTL1 inh	Sfp inh	BAZ2B inh	HP1b binding inh	JMJD2A Tudor inh	G9a inh
O=C(O)C1C2C=CC(C2)C1C(=O)NCc1ccccn1 (stereo not drawn)	0%	12%	?	.	.	42%[59 µM]
N#Cc1cccc(-c2nc(NCCN3CCOCC3)c3ccccc3n2)c1	.	11%	.	.	.	0%[0.501 µM]
NNC(=O)c1cc2sccc2s1	7%	-12%	-13%	19%	-14%	1%
O=C(O)CN1C(=O)/C(=C\c2ccccc2OCc2ccc(Cl)cc2)SC1=S	.	-13%	?	-4%	?	2%[2.33 µM]
C/C=C(/C)C(=O)Nc1cccc(C2=NOC3(C2)C[C@H](C(N)=O)N(C(=O)Cc2ccc([N+](=O)[O-])cc2)C3)c1 (stereo partly drawn)	.	10%	-5%	31%	-10%	-4%[59 µM]
CCCCN(C)CCCNC(=O)c1cccc(N2CCCC2=O)c1	.	0%	4%	33%	-2%	-4%
O=C(N/N=C/c1ccc(O)c(O)c1)N/N=C/c1ccc(O)c(O)c1	.	?	32µM*	35µM*	11µM*	45µM*
COc1ccc(-c2cn3c(C)c(C(=O)N4CCc5ccccc5C4)sc3n2)cc1	?	-9%	?	-6%	?	35µM*
COc1ccccc1CNC(=O)C1CCN(C2=NS(=O)(=O)C(c3ccc(C)c(C)c3)=C2C)CC1	.	.	3%	38%	56µM*	-3%[59 µM]
CCc1ccc(-c2nc(CS(=O)CC(=O)NCCc3ccc(C)cc3)c(C)o2)cc1 (stereo not drawn)	.	.	-3%	42%	-14%	?
COC(=O)C1=C(C)NC(=S)NC1c1ccc(-c2cc(Cl)ccc2Cl)o1 (stereo not drawn)	.	40µM*	-32%	15%	-24%	?
O=C1CN(S(=O)(=O)c2cccc(Cl)c2Cl)c2ccccc2N1	.	-5%	3%	14%	-10%	50µM*
Cc1cccc(N2CCN(C(=O)c3ccc4c(c3)N(Cc3cccc(Cl)c3)C(=O)c3ccccc3S4=O)CC2)c1C (stereo not drawn)	.	.	-8%	37%	-19%	-17%[59 µM]
O=C(C1CC(=O)N(c2ccccc2)C1)N1CCN(c2ccc(F)cc2)CC1 (stereo not drawn)	.	6%	-23%	21%	-11%	-6%
COc1cccc(NC(=O)CSc2cc(C)[nH]c(=O)n2)c1	.	.	-2%	4%	-17%	6%[59 µM]
CSc1nc(N)c2c(n1)N(C)C=NS2(=O)=O	.	.	.	-1%	-10%	.
CCc1ccc2[nH]c(=O)c(CN(CC3CCCO3)C(=S)NCc3ccco3)cc2c1 (stereo not drawn)	.	3.5µM*	?	-7%	?	.
Cc1ccc(S(=O)(=O)N2CCCCC2)cc1NC(=O)COC(=O)CN1C(=O)NC2(CC(C)CC(C)(C)C2)C1=O (stereo not drawn)	.	.	.	14%	-26%	.
CN(c1ccccc1)S(=O)(=O)c1ccc2c(c1)oc(=O)n2C	2%[2.29 µM]	14%	1%	29%	-15%	6%[0.501 µM]
Cc1nc(NS(=O)(=O)c2ccccc2C)c2c3c(sc2n1)CCC3	1%	9%	-9%	61%	-8%	45µM*
O=C(C1CCN(Cc2cc(Cl)ccc2O)CC1)N1CCN(Cc2ccccc2)CC1	6%	-19%	?	?	3.5µM*	?
COc1ccc(Cl)cc1NC(=O)CN(C)C(=O)c1ccc(N2CCCCCC2)c([N+](=O)[O-])c1	-14%	.	?	?	?	22µM*
COc1ccc(NC(=O)Cn2nnc(C(=O)Nc3ccc(F)c(Cl)c3)c2N)cc1	.	7%	-18%	20%	-6%	14%[59 µM]
O=C(OCC(=O)N1CCC(Cc2ccccc2)CC1)c1cccnc1Cl	3%	.	.	16%[57 µM]	0%	.
COc1ccc(-c2nn(CCC#N)cc2C(=O)Nc2cccc(C(=O)O)c2)cc1OC	4%	11%	0%	25%	-4%	?
SMILES	L3MBTL1 inh	Sfp inh	BAZ2B inh	HP1b binding inh	JMJD2A Tudor inh	G9a inh
O=C(CCn1cnc2ccccc2c1=O)NCc1ccccc1	.	.	?	-12%[57 µM]	89µM*	?
Cc1ccc(S(=O)(=O)NCCSc2ncccn2)cc1	-2%	-4%	17%	27%	-15%	.
CCOC(=O)c1cc(-c2ccc(F)cc2)n(CCC(=O)NCc2ccccc2OC)c1C	.	.	-32%	?	?	?
Cc1ccc(NC(=S)Nc2cccc(-c3n[nH]c(=S)o3)c2)cc1	-3%	50µM*	?	-19%	-28%	50µM*
COC(=O)c1ccc2c(=O)[nH]c(CSc3nc(C)cs3)nc2c1	-6%	4%	-16%	11%	-8%	40µM*
COc1cc(OC)cc(-c2n[nH]c(=S)n2-c2ccc3c(c2)OCO3)c1	8%	?	-11%	-3%	20µM*	1.8µM*
Oc1c(Br)cc(Br)cc1CNc1ccccn1	25%	8%	-3%	25%[57 µM]	14%	16%[12.7 µM]
Cc1ccc(S(=O)(=O)Cn2nnnc2CN(Cc2ccco2)Cc2cccs2)cc1	-3%	14%	-1%	15%	-7%	20µM*
S=c1[nH]nc(-c2ccc3ccccc3n2)n1-c1ccccc1Cl	-11%	8%	3%	-6%[57 µM]	?	?
O=C(NC(=S)Nc1ccc(Cc2ccncc2)cc1)c1ccccc1F	0%	-22%	-21%	-14%	-31%	79µM*
Cc1cc(NC(=O)CN2C(=O)NC(c3ccccc3)(c3ccc(C)c(C)c3)C2=O)no1 (stereo not drawn)	8%	.	0%	9%	?	18µM*
CC1=NN(c2ccc(Cl)cc2)C(=O)C1C(c1cccc(O)c1)c1c(C)[nH]n(-c2ccc(Cl)cc2)c1=O (stereo not drawn)	-21%	11%	45µM*	?	56µM*	?
COc1cc(C)c(CN2CCSCC2)cc1C	-7%[2.29 µM]	-9%	?	-3%	32µM*	-31%[0.501 µM]
CCOC(=O)c1cccc(NC(=O)C2CCCN(c3nnc(C)c4c(C)n(-c5ccccc5)nc34)C2)c1 (stereo not drawn)	.	.	-13%	23%	-1%	0%[59 µM]
O=C(CN1CCCCCC1)Nc1ccc(F)c(F)c1	-6%	-7%	50µM*	?	8.9µM*	32µM*
CC1CCCCN1C(=O)Nc1cccc(Cl)c1 (stereo not drawn)	7%	6%	-20%	7%	5%	-8%[59 µM]
O=c1[nH]c(=S)[nH]nc1Cc1ccccc1	22%	2%	-7%	28%	?	40µM*
CC1CCN(C(=O)CSc2nncn2-c2ccccn2)CC1	3%	?	9%	-19%	1%	7.1µM*
